Compound activity deposited in PubChem by National Center for Advancing Translational Sciences (NCATS).
The list is not random: actives were taken first. Their share in the collection is about 7.5%.
KinaseGlo FLuc = Counterscreen for Luciferase (Kinase-Glo TM) Inhibition. Potency, µM (doses to about 38.3 µM), for the others: at the top dose activity change, negative = inhibition, usual class: inhibitors. AID 1379, 2008. Kinase-Glo luciferase, ATP luminescence, 8 min. actives 0.28% (n = 200,000). Luciferin 4-monooxygenase (Photuris pensylvanica), Q27757; note: % is set by controls: 0 for no effect and ±100 for the full control effect; nearly all actives have a fitted effect of over 60% in size
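Light output from Kinase-Glo luciferase with luciferin and 10 uM ATP in 50 mM imidazole pH 7.2, KCl, MgCl2, Tween 20, BSA; compound pin-delivered, 8-min ambient incubation, then luminescence read.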
Rab9 promoter act = qHTS Assay for Rab9 Promoter Activators. Huh7 Rab9 promoter-luciferase reporter, luminescence, 24 h. Potency, µM (series often up to 9.22 µM), without a hit: at the top dose activation, negative = inhibition, usual class: activators. actives 2.8% (n = 320,000); note: % of control where 0% means no effect; nearly all actives have a fitted effect of over 60% in size
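Huh7 reporter line, Rab9 promoter upstream of luciferase. Compound exposure 24 h at 37 °C in reduced-serum medium with 10% FBS. Read-out: luminescence.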
NPC1 prom act = qHTS Assay for NPC1 Promoter Activators; Huh7 NPC1 promoter luciferase reporter, 24 h; Potency, µM (highest dose often 9.22 µM), for inactives: at the highest dose activation, most hits filed as activators; actives 2.4% (n = 320,000); AID 485313, 2010; note: % of control where 0% means no effect; nearly all actives have a fitted effect of over 60% in size
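Quantitative HTS used a cell-based reporter: Huh7 cells stably bearing the NPC1 promoter upstream of luciferase were treated with compounds for 24 h, and promoter activation was read as luminescence.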
ELG1 genotox = qHTS screen for small molecules that induce genotoxicity in human embryonic kidney (HEK293T) cells expressing luciferase-tagged ELG1; HEK293T ELG1-luciferase reporter, luminescence, 16 h; Potency, µM (series often up to 46 µM), for the others: at the top dose activity change, positive = activation, actives largely listed as activators; actives 1.3% (n = 330,000); AID 504466, 2011; note: % of control where 0% means no effect; nearly all actives have a fitted effect of over 60% in size
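After overnight (16 hr) compound treatment at 37 °C, ELG1-luciferase HEK293T cells were lysed with ONE-Glo; luminescence quantified 30 min later at room temperature.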
SMN2 splice enh = qHTS Assay for Enhancers of SMN2 Splice Variant Expression; HEK293 SMN2-luciferase splicing reporter, luminescence, 30-36 h; Potency, µM (highest dose often 46.1 µM), without a hit: at the top dose activity change, positive = activation, actives largely listed as activators; actives 2.8% (n = 210,000); note: % of control where 0% means no effect; nearly all actives have a fitted effect of over 55% in size
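HEK293 cells carry an SMN2 minigene-luciferase reporter in which exon 7 inclusion puts luciferase in frame. Cells were seeded at 2000 cells/well, attached for 10-12 hours, then exposed to compounds for 30-36 hours at 37C before ONE-Glo luminescence.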
FLuc counter = qHTS profiling assay for firefly luciferase inhibitor/activator using purifed enzyme and Km concentrations of substrates (counterscreen for miR-21 project); purified FLuc, Km substrates, luminescence inhibition; actives 6.9% (n = 360,000); Luciferin 4-monooxygenase (Photinus pyralis), P08659; Potency, µM (series often up to 57.5 µM), inactives show at the highest dose activity change, negative = inhibition, actives largely listed as inhibitors;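 note: plate controls were vehicle for no effect and reference inhibitor for full effect; nearly all actives have a fitted effect of over 55% in size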
Target sequence (P08659 whole entry, looked up): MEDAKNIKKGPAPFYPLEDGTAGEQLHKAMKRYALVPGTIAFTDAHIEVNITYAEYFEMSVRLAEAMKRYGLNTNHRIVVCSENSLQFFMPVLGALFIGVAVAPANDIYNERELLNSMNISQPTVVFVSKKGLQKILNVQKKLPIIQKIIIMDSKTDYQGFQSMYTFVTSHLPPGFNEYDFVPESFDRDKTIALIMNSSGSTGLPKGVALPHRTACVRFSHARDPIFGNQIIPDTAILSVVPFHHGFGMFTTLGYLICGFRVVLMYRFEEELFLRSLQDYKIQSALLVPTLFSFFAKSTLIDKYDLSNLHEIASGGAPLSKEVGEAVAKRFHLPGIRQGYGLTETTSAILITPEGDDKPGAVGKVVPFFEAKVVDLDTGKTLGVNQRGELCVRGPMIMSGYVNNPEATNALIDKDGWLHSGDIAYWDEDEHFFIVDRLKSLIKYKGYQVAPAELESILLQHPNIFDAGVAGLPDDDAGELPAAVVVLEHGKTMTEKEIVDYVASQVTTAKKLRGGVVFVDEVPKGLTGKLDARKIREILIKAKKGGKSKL
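Purified P. pyralis luciferase, 10 nM final, with Km-level 10 uM D-luciferin and 10 uM ATP in 50 mM Tris acetate pH 7.5, 10 mM Mg acetate, 0.01% Tween-20, 0.05% BSA; 6-point qHTS titration about 60 µM downward; luminescence read.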
The depositor's hits bear a star; [ ] = remark or other dose. Calls come from the whole dose curve; as a rule, active = well fitted curve in the direction sought with a large enough effect; inconclusive = small, poorly fitted or top-dose-only effect, or another doubt; inactive = no such curve, though single readings can be large; an effect the other way counts as inactive or inconclusive. Potency is the fitted concentration of half-maximal effect.

How did Oc1[nH]c2ccc(Br)cc2c1N=Nc1ccc(F)cc1 do in these assays?
Rab9 promoter act: -1%; NPC1 prom act: 6%; ELG1 genotox: 3%; FLuc counter: 2%

How did Cc1ccc(C(=O)Nc2ccc3nc(C)sc3c2)s1 do in these assays?
KinaseGlo FLuc: -5%; Rab9 promoter act: 1.8µM*; NPC1 prom act: 2.2µM*; ELG1 genotox: inconclusive; SMN2 splice enh: 13µM*; FLuc counter: 6.7µM*

What do the screens show for `Cc1c(NC(=O)C(C)OC(=O)/C=C/c2ccc3c(c2)OCO3)c(=O)n(-c2ccccc2)n1C` (stereo not given)?
KinaseGlo FLuc: -2%; Rab9 promoter act: 7%; NPC1 prom act: 0%; ELG1 genotox: 8%; SMN2 splice enh: 7%; FLuc counter: 15µM*

How did O=C(Nc1ccc(N2CCOCC2)c(Cl)c1)c1ccc(F)cc1 do in these assays?
KinaseGlo FLuc: 4%; Rab9 promoter act: 2.5µM*; NPC1 prom act: inconclusive; ELG1 genotox: 2%; SMN2 splice enh: 11µM*; FLuc counter: 13µM*

Results for Cc1ccc(OCC(=O)Nc2ccccc2[N+](=O)[O-])c(Br)c1 ?
KinaseGlo FLuc: -2%; Rab9 promoter act: 2.8µM*; NPC1 prom act: 3.2µM*; ELG1 genotox: inconclusive; SMN2 splice enh: 18µM*; FLuc counter: 2.4µM*

How did COc1ccc(NC(=O)c2ccccc2NS(=O)(=O)c2ccc(C)cc2)c([N+](=O)[O-])c1 do in these assays?
KinaseGlo FLuc: 2%; Rab9 promoter act: 3%; NPC1 prom act: -5%; ELG1 genotox: -2%; SMN2 splice enh: -56%; FLuc counter: -9%

How did COc1ccc(Cl)cc1NC(=O)c1cc(-c2ccc3c(c2)OCO3)on1 do in these assays?
SMN2 splice enh: -3%; FLuc counter: -2%

Results for CCS(=O)(=O)Nc1ccc(-c2nc3cccnc3s2)cc1 ?
Rab9 promoter act: 0.71µM*; NPC1 prom act: 0.79µM*; ELG1 genotox: inconclusive; FLuc counter: 1.7µM*

Results for O=C(Cn1nc(C(=O)O)c2ccccc2c1=O)Nc1ccc(Cl)c(S(=O)(=O)N2CCOCC2)c1 ?
ELG1 genotox: -1%

How did CC(=O)Nc1ccc(-c2csc(Nc3cc(C)ccn3)n2)cc1 do in these assays?
KinaseGlo FLuc: -1%; Rab9 promoter act: 11%; NPC1 prom act: inconclusive; ELG1 genotox: -14%; SMN2 splice enh: -58%; FLuc counter: 15µM*

Results for CCS(=O)(=O)c1ccc2oc(Nc3cc(Cl)ccc3OC)nc2c1 ?
Rab9 promoter act: 0%; NPC1 prom act: -2%; ELG1 genotox: 10%; FLuc counter: inconclusive

What do the screens show for `O=C(CCNC(=O)c1ccccc1Cl)NCCCSc1ccccc1`?
Rab9 promoter act: -3%; NPC1 prom act: 1%; ELG1 genotox: 0%; FLuc counter: -2%

How did CCN(Cc1ccc2c(c1)OCCO2)C(=O)CSc1nc(C)nc2sc(C)c(C)c12 do in these assays?
Rab9 promoter act: -6%; NPC1 prom act: -2%; ELG1 genotox: -6%; FLuc counter: -2%

Results for COc1ccc(/C(O)=C2/C(=O)C(=O)N(c3ccccn3)C2c2ccc(F)cc2)cc1 (stereo not given) ?
Rab9 promoter act: -2%; NPC1 prom act: 1%; ELG1 genotox: 4%; FLuc counter: -1%

How did O=c1cc(N2CCOCC2)oc2c(-c3ccccc3)cccc12 do in these assays?
KinaseGlo FLuc: -4%; Rab9 promoter act: -24%[46.1 µM]; NPC1 prom act: -19%[46.1 µM]; SMN2 splice enh: inconclusive

What do the screens show for `CCOc1cccc(-c2c(C(=O)N/N=C/c3cccs3)nnn2-c2nonc2N)c1`?
Rab9 promoter act: 10%; NPC1 prom act: 8%; ELG1 genotox: 0%; FLuc counter: -10%

How did COc1ccc(CNC(=O)c2sc3nc4n(c(=O)c3c2C)CCCCC4)cc1 do in these assays?
FLuc counter: 19µM*

Results for CCc1cccc(NC(=O)Cn2c(=O)c3cccn3c3ccccc32)c1 ?
Rab9 promoter act: 5%; NPC1 prom act: -3%; ELG1 genotox: 10%; FLuc counter: 3%

Results for Cc1ccsc1/C=C/c1ccc2ccccc2n1 ?
KinaseGlo FLuc: 11µM*; Rab9 promoter act: 2.2µM*; NPC1 prom act: 2µM*; ELG1 genotox: inconclusive; SMN2 splice enh: 0.89µM*; FLuc counter: 1.7µM*

What do the screens show for `C=CCn1c(C)cc(-c2csc(NC(=O)C3=COCCO3)n2)c1C`?
Rab9 promoter act: 1.6µM*; NPC1 prom act: 2.2µM*; ELG1 genotox: inconclusive; FLuc counter: 9.5µM*

What do the screens show for `CC(C)CNC(=O)c1cc(-c2ccco2)on1`?
KinaseGlo FLuc: -8%; Rab9 promoter act: 4µM*; NPC1 prom act: 4µM*; ELG1 genotox: inconclusive; SMN2 splice enh: inconclusive; FLuc counter: 13µM*

What do the screens show for `COc1ccc(C(=O)Nc2ccc(F)cc2F)cc1OC`?
KinaseGlo FLuc: -10%; Rab9 promoter act: 15%; NPC1 prom act: 13%; ELG1 genotox: 14%; SMN2 splice enh: 4%; FLuc counter: -1%

How did O=C(COC(=O)c1cncc(Br)c1)NC1CCCC1 do in these assays?
KinaseGlo FLuc: -3%; Rab9 promoter act: 1%; NPC1 prom act: -5%; ELG1 genotox: 4%; SMN2 splice enh: -2%; FLuc counter: 0%

What do the screens show for `O=C(Nc1ccc(N2CCOCC2)c(Cl)c1)c1ccc(Br)o1`?
KinaseGlo FLuc: -23%; Rab9 promoter act: 3.2µM*; NPC1 prom act: 1.4µM*; ELG1 genotox: inconclusive; SMN2 splice enh: 4.5µM*; FLuc counter: 8.5µM*

Results for COc1cccc(NC(=O)c2ccc3nc(C)sc3c2)c1 ?
Rab9 promoter act: 1.1µM*; NPC1 prom act: 1.6µM*; ELG1 genotox: 23µM*; FLuc counter: 11µM*

Results for CCC(=O)Nc1ccc(C(=O)NNC(=O)c2ccccc2)cc1 ?
KinaseGlo FLuc: -2%; Rab9 promoter act: -4%; NPC1 prom act: 5%; ELG1 genotox: 2%; FLuc counter: -4%

How did CCCCC(=O)Nc1ccc2c(c1)nc(CCNC(=O)c1ccco1)n2C do in these assays?
Rab9 promoter act: 19%; NPC1 prom act: 4%; ELG1 genotox: 11%; FLuc counter: -12%

Results for O=C(CSc1nc2ccccc2s1)c1sc2sc3ccccc3[n+]2c1O ?
KinaseGlo FLuc: -4%[7.66 µM]; SMN2 splice enh: 5%[9.22 µM]
